High-throughput results (PubChem BioAssay)
In the library only some 9% were active in any assay of this set; here they are far more common.
HTT ATP protect: cytoprotection in Huntington HTT-Q103 PC12 cell model. PC12 HTT-Q103 induced, cytoprotection, ATP luminescence, 40 h. Potency, µM (highest dose often 56.4 µM), most hits filed as activators. hit rate 0.14% among 230,000; further: nearly all actives have a fitted effect of over 45% in size
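Compounds added alongside 100 nM tebufenozide, which induces toxic Q103 huntingtin exon 1-GFP in stable PC12 cells; surviving cells quantified by luminescent ATP measurement. Medium: phenol red-free DMEM, 5% equine and 5% calf serum.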
ALDH1A1 block: ALDH1A1 (human) enzyme inhibition; P00352; AID 1030; Purified ALDH1A1, NADH fluorescence, propionaldehyde substrate; Potency, µM (highest dose often 75.3 µM), hits mostly inhibitors; hit rate 7.3% among 220,000; active means well fitted inhibition curve with a large enough effect, not every such curve was filed as active; inconclusive means small, poorly fitted or top-dose-only effect, or another doubt; inactive means no such curve, though single readings can be large or run the other way
Target sequence (P00352 whole entry, looked up): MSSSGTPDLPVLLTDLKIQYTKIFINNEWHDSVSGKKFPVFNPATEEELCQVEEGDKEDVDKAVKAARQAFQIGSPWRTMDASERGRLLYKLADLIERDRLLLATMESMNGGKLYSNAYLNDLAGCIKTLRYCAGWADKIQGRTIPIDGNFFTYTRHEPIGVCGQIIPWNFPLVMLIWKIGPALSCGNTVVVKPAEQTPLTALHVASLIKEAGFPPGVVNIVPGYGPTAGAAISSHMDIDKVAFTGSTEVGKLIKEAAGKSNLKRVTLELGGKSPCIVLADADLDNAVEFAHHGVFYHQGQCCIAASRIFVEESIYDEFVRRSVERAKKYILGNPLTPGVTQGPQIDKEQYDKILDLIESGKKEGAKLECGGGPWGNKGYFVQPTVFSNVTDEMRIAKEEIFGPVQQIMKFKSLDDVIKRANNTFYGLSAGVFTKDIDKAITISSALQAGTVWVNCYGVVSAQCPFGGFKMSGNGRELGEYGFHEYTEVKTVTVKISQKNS
HPGD inh: HPGD (human) dehydrogenase inhibition; hit rate 4.3% among 150,000; P15428; Potency, µM, hits mostly inhibitors; purified HPGD, NADH fluorescence kinetic, PGE2 substrate; active means well fitted inhibition curve with a large enough effect, not every such curve was filed as active; inconclusive means small, poorly fitted or top-dose-only effect, or another doubt; inactive means no such curve, though single readings can be large or run the other way
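NADH formation kinetics: reaction with 30 uM PGE2 and 1 mM NAD+ (final), 20 nM enzyme, Tris-HCl pH 8 with Tween 20, after 15 min compound preincubation at room temperature. Fluorescence change, last versus first of five reads.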
Lamin A splicing: changes lamin A minigene splicing in HeLa cells. HeLa LMNA splicing GFP/RFP minigene ratio, 48 h. Potency, µM (doses to about 46.1 µM), hits mostly inhibitors. hit rate 0.01% among 200,000; active means well fitted inhibition curve with a large enough effect in the signal ratio, with a control signal flat, not every such curve was filed as active; inconclusive means small, poorly fitted or top-dose-only effect, or effect the other way, or a change in a side signal; the % refers to the signal ratio
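Read-out is the ratio of GFP to DsRed2 object intensity, acquired by 488 nm laser-scanning cytometry on HeLa lamin A-EGFP minigene reporter cells. Compound incubation 48 hrs at 37 °C in Opti-MEM with 2% FBS; DMSO 0.5% final.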
KinaseGlo FLuc: blocks Kinase-Glo luciferase, a counter-screen artifact. Kinase-Glo luciferase, ATP luminescence, 8 min. Potency, µM (highest dose often 38.3 µM), most hits filed as inhibitors. hit rate 0.28% among 200,000. AID 1379; further: nearly all actives have a fitted effect of over 60% in size
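Compound is pinned into ATP-containing buffer (10 uM ATP, imidazole pH 7.2, 7 mM MgCl2). Kinase-Glo luciferase reagent is then added. Light output is recorded following an 8-min room-temperature incubation.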
HTT aggregate: reduces HttQ103-GFP aggregates in PC12 cells | PC12 HttQ103-GFP aggregates, Acumen cytometry, 40 h | Potency, µM (highest dose often 46.1 µM), hits mostly inhibitors | hit rate 1.1% among 220,000 | AID 1688; further: nearly all actives have a fitted effect of over 60% in size
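Read-out: GFP aggregate count by laser scanning cytometer (488 nm excitation, 500-530 nm emission, 1–25 µm objects >6 SD above background). Cells: PC12, inducible HTTex1-Q103-GFP, 100 nM tebufenozide; compounds titrated.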
Numbers stand for hits; n = inactive; u = inconclusive; x = no result shown; [ ] = remark or other dose. Unless noted, the call rests on the fitted dose curve; in most records, active means well fitted curve in the direction sought with a large enough effect; inconclusive means small, poorly fitted or top-dose-only effect, or another doubt; inactive means no such curve, though single readings can be large; an effect the other way counts as inactive or inconclusive.

SMILES	HTT ATP protect	ALDH1A1 block	HPGD inh	Lamin A splicing	KinaseGlo FLuc	HTT aggregate
CCOC(=O)CC(SP(=O)(OC)OC)C(=O)OCC (stereo not drawn)	n	11µM	n	x	x	x
N#Cc1ccc(CN2CC[C@@]3(CCCNC3)C2)cc1	n	n	n	x	n	x
CC(Cc1ccccc1)NC(=O)NC(C)Cc1ccccc1 (stereo not drawn)	n	n	n	n	n	n
COCC#CCN1CCCCC1c1cccnc1 (stereo not drawn)	n	n	n	x	n	x
CC(=O)OC1CN2CCC1CC2 (stereo not drawn)	u	n	x	x	x	n
CCC(=O)O[C@H]1CC[C@H]2[C@@H]3CCC4=CC(=O)CC[C@]4(C)[C@H]3CC[C@]12C	u	n	n	u	n	n
CC(C)(C)C(=O)c1cn(CC(=O)NCc2ccco2)c2ccccc12	x	n	x	n	n	x
CC([C@H](O)c1ccccc1)N(C)C (stereo partly drawn)	n	20µM	n	n	n	n
O=C1OC(c2cc(I)c(O)c(I)c2)(c2cc(I)c(O)c(I)c2)c2ccccc21	u	n	11µM	x	n	x
CCCCCCCCCCCC[N+](C)(C)CCOc1ccccc1	n	14.1µM	n	u	x	u
c1ccc(Nc2ccc3ccccc3c2)cc1	n	u	u	x	x	x
Nc1ccc(Sc2ccc(N)cc2)cc1	n	n	n	x	x	x
O=C1/C(=C/c2ccc([N+](=O)[O-])cc2)N2CCC1CC2	n[10 µM]	u	n	u	n	n
CC(=O)O.CC(=O)O.[Cd]	x	13µM	n	u	n	x
CCN(CC)CCN=Cc1c(O)n(Cc2ccco2)c(=O)[nH]c1=O	n[10 µM]	n	x	x	x	n[9.22 µM]
CCOC(=O)CBr	n	u	n	x	x	x
O=C(CCl)c1ccc(Cl)cc1Cl	n	0.16µM	n	x	x	x
CN1C(=O)C(=Cc2ccccc2Oc2ccc(Cl)c(F)c2)C(=O)N(C)C1=O	n	u	11µM	n	n	n
CCc1ccc(N2NC(=O)/C(=C/C=C/c3ccco3)C2=O)cc1	n[10 µM]	3.2µM	n	n	n	n
O=C(O)CCn1cc(C=C2C(=O)NC(=O)NC2=O)c(-c2ccc(Br)cc2)n1	x	n	28µM	u	n	u
O=C1NC(=S)N(c2ccccc2F)C(=O)/C1=C\c1cccs1	n[10 µM]	20µM	7.9µM	u	n	u
CN1C(=O)C(=Cc2ccc(-c3cccc(Cl)c3)o2)C(=O)N(C)C1=O	x	u	7.9µM	n	n	n
CCCCN1C(=O)/C(=C/C=C/c2ccco2)C(=O)NC1=S	n[10 µM]	16µM	10µM	n	n	n
O=c1[nH]c(=O)n(CCC2=CCCCC2)c(O)c1C=NCCN1CCNCC1	n[0.074 µM]	14µM	n	n	n	n
Cc1ccc(-c2cc(-c3ccc(C)cc3)[n+](C)o2)cc1	x	u	u	u	n	3.2µM
Cc1nc2cc(C(=O)N3CCC4(CC3)OCCO4)ccc2n1-c1ccc(Br)cc1	n	u	8.9µM	n	n	n
COc1ccc(NC2(C#N)CCCCC2)cc1	x	n	x	x	n	u
COC(=O)N(c1ccccc1)P1(=S)OCCO1	n	4µM	8.9µM	n	n	n
